Screening results from PubChem.
SENP7 inh = SENP7 protease inhibition. inhibition, % at 5 µM. recombinant SENP7, Z-RLRGG-aminoluciferin luminescence, 40 min. 1.5% of 330,000 active. AID 434973;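 active means inhibition above about 50% at the single test dose, limit read from the data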;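 further: plate controls were DMSO with enzyme for no effect and no enzyme buffer wells for full effect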
Target sequence (Q9BQF6 706-1050 limits assumed): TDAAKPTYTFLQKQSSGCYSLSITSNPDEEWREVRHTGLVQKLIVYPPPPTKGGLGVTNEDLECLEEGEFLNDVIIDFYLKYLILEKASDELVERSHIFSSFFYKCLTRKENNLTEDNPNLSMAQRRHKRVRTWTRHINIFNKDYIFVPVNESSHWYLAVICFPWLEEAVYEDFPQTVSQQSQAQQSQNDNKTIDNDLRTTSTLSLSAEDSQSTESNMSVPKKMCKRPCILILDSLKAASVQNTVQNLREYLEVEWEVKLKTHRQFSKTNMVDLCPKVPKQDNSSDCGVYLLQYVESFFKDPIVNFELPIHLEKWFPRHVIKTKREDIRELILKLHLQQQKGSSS
SENP8 block-1 = SENP8 (human) protease inhibition. 0.64% of 360,000 active. recombinant SENP8, Nedd8 substrate fluorescence. Q96LD8. inhibition, % at 20 µM; in the data active means inhibition mostly above about 40%, no sharp cut-off; inactive means mostly below about 27%
SENP8 block-2 = blocks the human protease SENP8; AID 2540; Q96LD8; 1.2% of 330,000 active; inhibition, % at 10 µM; purified SENP8, Z-RLRGG-aminoluciferin cleavage, luminescence; in the data active means inhibition above about 50%
LGR2 inh = Drosophila LGR2 receptor signaling inhibition | HEK293 LGR2, CRE-luciferase, bursicon-stimulated, 4 h | inhibition, % at 9.99 µM | 0.35% of 380,000 active | AID 720647;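 active means drop in luminescence signal, shown as inhibition above about 50% in the replicate tests, limit read from the data, passing the limit was not always enough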;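 further: agonist challenge used bursicon conditioned medium at about half maximal strength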
HSP90 refold inh = inhibitors of HSP90 luciferase refolding in rabbit reticulocyte lysate; luciferase refolding luminescence, 3 h; 0.91% of 290,000 active; inhibition, % at 5.6 µM; AID 1789;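 active means inhibition above the screen-wide mean plus 3 SD, computed separately per campaign, cut at about 16% in these data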;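 further: 0% = DMSO wells and 100% = 60 µM geldanamycin wells; inhibitors lower the luminescence because luciferase stays unfolded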
SENP6 block = SENP6 protease inhibition. Recombinant SENP6 catalytic domain, aminoluciferin luminescence. inhibition, % at 10 µM. 1.8% of 330,000 active;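 active means inhibition above about 50% at the single tested dose, limit read from the data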;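 further: plate controls were DMSO wells with enzyme for no effect and DMSO wells lacking enzyme for full effect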
SENP8 confirm = human SENP8 inhibition, confirmed. shares compounds with SENP7 inh. Recombinant SENP8, Z-RLRGG-aminoluciferin luminescence, 60 min. inhibition, % at 12.5 µM. 40% of 6,200 active. AID 488912;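 active means mean inhibition across replicates above about 50%, limit read from the data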
SENP6 conf = human SENP6 inhibition, confirmed | inhibition, % at 12.5 µM | 58% of 6,200 active | AID 488915 | recombinant SENP6, Z-RLRGG-aminoluciferin luminescence | shares compounds with SENP7 inh
SENP7 conf = confirmation of human SENP7 protease inhibitors; shares compounds with SENP7 inh; recombinant SENP7, Z-RLRGG-aminoluciferin luminescence, 40 min; inhibition, % at 12.5 µM; 69% of 6,200 active; AID 488917
Casp3 select = selectivity test for SENP inhibitors: human caspase-3 inhibition | shares compounds with SENP7 inh | purified caspase-3, Z-DEVD-aminoluciferin luminescence, 60 min | inhibition, % at 12.5 µM | 60% of 6,200 active | AID 488918;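 active means mean inhibition above about 50%, limit read from the data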;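 further: plate controls were enzyme with DMSO for no effect and wells without caspase-3 for full effect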
Luc interf = luminescence interference (SENP counter-screen). shares compounds with SENP7 inh. Pre-incubated SENP8/Z-RLRGG-aminoluciferin, luciferase luminescence interference. inhibition, % at 12.5 µM. 39% of 6,200 active. AID 488919;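 active means mean inhibition above about 50% when retested at one dose, limit read from the data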;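 further: plate controls were DMSO wells with completed reaction for no effect and substrate without enzyme for full effect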
The depositor's hits bear a star. Compounds with a hit are over-represented: about 2.3% of the library has one in this group of screens.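 How the source made its calls, unless noted: active means mean inhibition above about 50% in the one-dose retest (limit read from the data); inactive means the rest.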

O=C(/C=C/Nc1ccc(F)cc1)c1ccc(Br)cc1 was read as SENP7 inh 79*, SENP8 block-1 -166, SENP8 block-2 37, LGR2 inh -41, HSP90 refold inh 3, SENP6 block 1, SENP8 confirm 4, SENP6 conf 8, SENP7 conf 12, Casp3 select 36 and Luc interf -3.
For O=C(c1ccccc1F)N1CC(=O)N2[C@H](C1)[C@@H](c1ccc(-c3cccnc3)cc1)[C@@H]2CO the results were LGR2 inh 7.
`Cc1ccc2[nH]c(O)c(N=NC(N)=S)c2c1` gave SENP7 inh -3, SENP8 block-1 22, SENP8 block-2 -4, LGR2 inh -11, HSP90 refold inh 2 and SENP6 block -2.
Screening CCC(=O)N1CC2(C1)CN(C(=O)CN1CCOCC1)[C@H](CO)c1[nH]c3cc(OC)ccc3c12 returned LGR2 inh 11.
For N#Cc1ccccc1OCCN1C(=O)c2ccccc2C1=O the results were SENP7 inh -2, SENP8 block-1 26, SENP8 block-2 -5, LGR2 inh -44, HSP90 refold inh -6 and SENP6 block -14.
CC(=O)c1sc(NC(=O)c2cc(=O)c3ccccc3o2)nc1C was read as SENP7 inh 64*, SENP8 block-1 15, SENP8 block-2 67*, LGR2 inh -6, HSP90 refold inh 3, SENP6 block 82*, SENP8 confirm 79*, SENP6 conf 82*, SENP7 conf 96*, Casp3 select 90* and Luc interf 48.
CCOC(=O)Nc1cccc(C(=O)O)c1 was read as SENP7 inh 55*, SENP8 block-1 5, SENP8 block-2 35, HSP90 refold inh -2, SENP6 block 61*, SENP8 confirm 52*, SENP6 conf 54*, SENP7 conf 86*, Casp3 select 34 and Luc interf 71*.
For Cc1cc(O)c(/C=N/Nc2ccccc2Cl)c(=O)o1 the results were SENP7 inh 41, SENP8 block-1 -106, SENP8 block-2 74*, HSP90 refold inh 0, SENP6 block 84*, SENP8 confirm 72*, SENP6 conf 68*, SENP7 conf 87*, Casp3 select 88* and Luc interf 63*.
Screening Cc1cc(NC(=O)c2ccoc2C)ccc1Br returned SENP7 inh 97*, SENP8 block-1 4, SENP8 block-2 97*, LGR2 inh -122, SENP6 block 100*, SENP8 confirm 98*, SENP6 conf 99*, SENP7 conf 102*, Casp3 select 95* and Luc interf 96*.
For Nc1cccnc1Sc1cccc(Cl)c1 the results were SENP7 inh 41, SENP8 block-1 -32, SENP8 block-2 31, HSP90 refold inh 0, SENP6 block 61*, SENP8 confirm 10, SENP6 conf 2, SENP7 conf -2, Casp3 select -5 and Luc interf -4.
`O=C(c1ccccc1)N1CCN(c2ccc([N+](=O)[O-])c(NCc3cccnc3)c2)CC1` gave SENP7 inh -10, SENP8 block-1 21, SENP8 block-2 -6, LGR2 inh -5, HSP90 refold inh 1 and SENP6 block -24.
CCCC(=O)Nc1ccc2c(c1)C(=O)N(C)[C@H]1CC[C@@H](CC(=O)NCC3CCCCC3)O[C@H]1CO2 was read as LGR2 inh -2.
